Laboratory results from PubChem BioAssay (NCI).
About 83,000 compounds went through this panel and 20% of them were active in at least one assay; those are over-represented in the sample as a whole.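 Compound tested at a single concentration for 48 hours in 96-well plates; a percent growth value below 10 was scored as active.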 Values without a mark were called inactive. Active and inactive are the calls of the source.

test system: HL-60(TB) leukemia; assay: NCI-60 one-dose screen, 48 h (100 = growth as untreated, 0 = no growth, -100 = all killed); settings: 10 µM unless noted

SMILES | growth
O=C(Nc1cccc(-c2cn(-c3ccc4oc(=O)ccc4c3)nn2)c1)Nc1cc(C(F)(F)F)cc(C(F)(F)F)c1 | 34.3%
O=C(N/N=C/c1c[nH]c2ccccc12)Nc1ccccc1Cl | 0.912% (active)
Nc1nc(-c2ccccc2)c(N=Nc2ccc(Cl)cc2Cl)s1 | -31.7% (active)
CN(C)c1nc(NCCNS(=O)(=O)c2ccc(C3=Nc4c(N)nc(N)nc4NC(c4ccc(F)cc4)C3)cc2)nc(Nc2ccc(F)cc2)n1 (stereo not drawn) | -25.1% (active)
S=C(NCCc1ccccc1)Nc1ccc(OCc2nc3ccc(Cl)cc3[nH]2)cc1 | 11.6%
Cc1cc(C)c2[nH]c(=O)c(C(c3nnnn3Cc3ccc4c(c3)OCO4)N3CCN(C)CC3)cc2c1 (stereo not drawn) | 129%
Cc1cc(C)cc(Oc2cccc(-c3c(C)nnn3C3CCN(CCN(C)C)CC3)n2)c1 | -37% (active)
CC(C)Sc1nc(NCCc2c[nH]c3ccccc23)c(C#N)c(-c2ccccc2)n1 | 19.3%
